Test results published in PubChem BioAssay AID1671192 (National Center for Advancing Translational Sciences (NCATS), 2021).
Records with an inconclusive call do not appear. The source made the active and inactive calls. The call rests on the fitted dose curve; in most records, active means well fitted curve in the direction sought with a large enough effect; inconclusive means small, poorly fitted or top-dose-only effect, or another doubt; inactive means no such curve, though single readings can be large or run the other way.

Biological target: Polyunsaturated fatty acid lipoxygenase ALOX15 (Homo sapiens) (UniProt P16050)
Assay: Counterscreen qHTS for inhibitors of human arachidonate 12S-lipoxygenase (ALOX12): ALOX15 Assay
Summary of the method: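 Xylenol orange–ferric complex formation, read as the 573 nm to 405 nm absorbance ratio, tracks product from 50 uM arachidonic acid turned over for 30 min at RT. Enzyme is 40 nM ALOX15, pH 7.5 HEPES buffer, compound-preincubated 15 min.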

Sequence of Polyunsaturated fatty acid lipoxygenase ALOX15 (Homo sapiens) (P16050 whole entry, looked up): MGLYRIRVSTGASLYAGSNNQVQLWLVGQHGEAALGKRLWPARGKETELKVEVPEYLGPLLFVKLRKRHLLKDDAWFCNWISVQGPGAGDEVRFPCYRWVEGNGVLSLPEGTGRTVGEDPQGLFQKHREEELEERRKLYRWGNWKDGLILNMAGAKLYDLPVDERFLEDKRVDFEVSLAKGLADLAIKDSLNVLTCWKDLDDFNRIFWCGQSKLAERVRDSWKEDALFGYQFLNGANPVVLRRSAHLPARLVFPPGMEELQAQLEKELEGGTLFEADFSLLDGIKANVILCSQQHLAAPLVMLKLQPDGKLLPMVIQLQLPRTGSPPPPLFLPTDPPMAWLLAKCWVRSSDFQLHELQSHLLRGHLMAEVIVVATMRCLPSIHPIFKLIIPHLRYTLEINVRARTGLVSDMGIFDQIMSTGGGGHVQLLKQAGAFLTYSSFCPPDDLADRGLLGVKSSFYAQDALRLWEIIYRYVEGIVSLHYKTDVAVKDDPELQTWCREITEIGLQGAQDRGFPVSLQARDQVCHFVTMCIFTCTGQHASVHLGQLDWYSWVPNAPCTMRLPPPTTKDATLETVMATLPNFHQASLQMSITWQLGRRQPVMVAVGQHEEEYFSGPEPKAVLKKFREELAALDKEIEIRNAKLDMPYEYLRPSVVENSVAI

Structure (SMILES) | outcome
O=C(NCC(F)(F)F)c1cc(C2CC2)nc2c1c(C1CCCN1)nn2-c1ccccc1 (stereo not given) | inactive
NCCC(=O)N1CCC2(CC1)CN(C(=O)Cc1ccc(Cl)cc1)CCO2 | inactive
O=C(c1ccccc1F)N1CCC2(C1)C(=O)N(c1ccccc1)c1ccccc12 (stereo not given) | inactive
CN1CC(=O)N(C2CCCNC2)Cc2c(NCCCO)ncnc21 (stereo not given) | inactive
COc1ccc(CC(=O)N2Cc3ccccc3CC3(CCCN(C)C3)C2)cc1 (stereo not given) | inactive
CC(C)C(=O)N1Cc2ccccc2CC2(CCCCN2CC2CCNC2)C1 (stereo not given) | inactive
O=C(O)CCCC(=O)N1Cc2ccccc2CC2(CCCN2Cc2ccccc2)C1 (stereo not given) | inactive
CC(=O)Nc1ccc(C(=O)N2C3CCC2CN(C(C)C)C3)cc1 | inactive
O=C(O)CCCC(=O)N1Cc2ccccc2CC2(CCCN(Cc3ccccn3)C2)C1 (stereo not given) | inactive
N#Cc1cccnc1-c1cccc(C(=O)O)c1 | inactive
O=C(O)c1cccc(-c2cnc3ccccc3c2)c1 | inactive
CN1CC(=O)N(C2CCCNCC2)Cc2c1ncnc2N1CCc2ccccc2C1 (stereo not given) | inactive
CN(C)c1ccc(CN2CCn3c(nn(-c4ccc(Cl)cc4)c3=O)C2)cc1 | inactive
O=C1NCc2ccccc2CC12CCN(Cc1ccccc1OC(F)(F)F)C2 (stereo not given) | inactive
CN(C)CCC(=O)N1Cc2ccccc2CC2(CCCCN2CC2CCOCC2)C1 (stereo not given) | inactive
O=C(c1ccc2c(c1)OCO2)N1CCCC1c1nnc2n1CCNC2 (stereo not given) | inactive
O=C1NC2(Cc3ccccc31)CN(C(=O)c1cccc3c1OC(F)(F)O3)C2 | inactive
O=C1NCc2ccccc2CC12CCN(Cc1ccc3ccccc3c1)C2 (stereo not given) | inactive
CCCN1CCC2(Cc3ccccc3CN(C(=O)Cc3ccc(O)cc3)C2)C1 (stereo not given) | inactive
C[S+](=O)([O-])N1Cc2ccccc2CC2(CCCCN2CC2CCNCC2)C1 (stereo not given) | inactive
O=C1NCc2ccccc2CC12CCCN2CC1=CCCCC1 (stereo not given) | inactive
NCc1cccc(-c2ccc(F)cc2F)c1 | inactive
Cn1ncc2c(C(=O)NCCc3ccc(Cl)cc3)cc(-c3ccc([S+](C)(=O)[O-])cc3)nc21 | inactive
Cc1ccc(C(=O)N2CCC3(CC(C(C)C)=NO3)C2)cc1 (stereo not given) | inactive
c1cc(NCCN2CCCC2)ccn1 | inactive

Structure (SMILES) | outcome
Cc1ccc(-c2cccc(CN)c2)cc1Cl | inactive
c1cncc(CN2CCn3c(nnc3C3CCCNC3)C2)c1 (stereo not given) | inactive
CC1CCCN(c2ncnc3c2CN(C2CCNCC2)C(=O)CN3C)C1 (stereo not given) | inactive
CC(C)CNC(=O)c1cc(C2CC2)nc2onc(C3CCCNC3)c12 (stereo not given) | inactive
CN1CC(=O)N(C2CCNC2)Cc2c(NC3CCCC3)ncnc21 (stereo not given) | inactive
c1cc2c(cc1OC1CN(CC3CCCCC3)C1)OCO2 | inactive
Cc1cc(C(=O)NC2CCCC2)c2c(C3CCNC3)noc2n1 (stereo not given) | inactive
CCCN1CCCC12Cc1ccccc1CN(C(=O)CCCC(=O)O)C2 (stereo not given) | inactive
CCc1nc2c(c(-c3ccc(OC)cc3)n1)CCN(Cc1cccc3ccccc13)CC2 | inactive
O=C1NCc2ccccc2CC12CCN(Cc1c(Cl)cncc1Cl)C2 (stereo not given) | inactive
NCc1cccc(-c2ccccc2F)c1 | inactive
CN1CC(=O)N(C2CCNCC2)Cc2c1ncnc2N1CCc2ccccc2C1 | inactive
FC(F)(F)c1ccc(CN2CCCC3(CC(c4cccc(C(F)(F)F)c4)=NO3)C2)cc1 (stereo not given) | inactive
O=C(N1CCCCC1)N1CCCC(c2nnc3n2CCNC3)C1 (stereo not given) | inactive
CN(C)c1ccc(CN2CCn3c(nnc3C3CCNCC3)C2)cc1 | inactive
CN1CCC2(Cc3ccccc3CN(C(=O)CCN)C2)C1 (stereo not given) | inactive
O=S(=O)(c1ccccc1)N1Cc2ccccc2CC2(CCN(Cc3cccnc3)C2)C1 (stereo not given) | inactive
COc1ccc(-c2cc(C(=O)NCC3CC3)c3c(C4CCNC4)noc3n2)cc1 (stereo not given) | inactive
O=C(O)C1=NOC2CN(Cc3c(F)cccc3Cl)CC12 (stereo not given) | inactive
O=C1NCc2ccccc2CC12CCN(Cc1ccc([N+](=O)[O-])cc1)C2 (stereo not given) | inactive
O=C(O)CCCC(=O)N1Cc2ccccc2CC2(CCCCN2CCc2ccccc2)C1 (stereo not given) | inactive
CN1CCC(C(=O)N2CCCC3(Cc4ccccc4CN3C(=O)c3ccccc3)C2)CC1 (stereo not given) | inactive
O=C(C1CCCC1)N1Cc2ccccc2CC2(CCN(Cc3ccncc3)C2)C1 (stereo not given) | inactive
COCCNc1ncnc2c1CN(C1CCCNCC1)C(=O)CN2C (stereo not given) | inactive
O=C1NCc2ccccc2CC12CCN(Cc1c(F)cccc1F)C2 (stereo not given) | inactive

Structure (SMILES) | outcome
CC(C)NC(=O)NC1CC2(CCN(C(=O)Cc3ccc(O)cc3)CC2)c2ccccc21 (stereo not given) | inactive
CC1CCCN(c2ncnc3c2CN(C2CCCNCC2)C(=O)CN3C)C1 (stereo not given) | inactive
COc1ccc(CN2CCC3(Cc4ccccc4CNC3=O)C2)c(O)c1 (stereo not given) | inactive
NCC(=O)N1Cc2ccccc2CC2(CCCCN2CC2CCOCC2)C1 (stereo not given) | inactive
O=C(c1cc(C2CC2)nc2c1c(C1CCCN1)nn2-c1ccccc1)N1CCOCC1 (stereo not given) | inactive
COc1cccc(N2C(=O)NC(=NC3CCCCC3)C23CCCN(C(=O)c2ccccc2)C3)c1 (stereo not given) | inactive
CN1CC(=O)N(C2CCNCC2)Cc2c1ncnc2N1CCCC(O)C1 (stereo not given) | inactive
CN1CC(=O)N(C2CCNCC2)Cc2c(NCC3CCCCC3)ncnc21 | inactive
CC(C)CCN1CCn2c(nn(-c3ccc(Cl)cc3)c2=O)C1 | inactive
Fc1ccc(OC2CN(CC3CC3)C2)cc1F | inactive
CNCc1sc2ccccc2c1C | inactive
CCCN1CCC2(Cc3ccccc3CN(C(=O)CCCC(=O)O)C2)C1 (stereo not given) | inactive
O=c1[nH]c(C2CCCN(Cc3ccc(-c4ccccc4)cc3)C2)nc2ccc(F)cc12 (stereo not given) | inactive
CN1CC(=O)N(C2CCNCC2)Cc2c(NC3CCCCCC3)ncnc21 | inactive
CC(=O)N1Cc2ccccc2CC2(CCCCN2Cc2ccccn2)C1 (stereo not given) | inactive
O=C1NCc2ccccc2CC12CCN(Cc1ccc(F)cc1O)C2 (stereo not given) | inactive
CN1CC(=O)N(C2CCNC2)Cc2c1ncnc2N1CCC(N2CCCCC2)CC1 (stereo not given) | inactive
NCC(=O)N1CCC2(CC1)CN(C(=O)Cc1cccc(Cl)c1)CCO2 | inactive
CC(C)(C)OC(=O)N1CC(Nc2cccc(Oc3ccccc3)c2)C1 | inactive
CCN1CCC(c2nc3ccc(F)cc3c(=O)[nH]2)CC1 | inactive
Cc1ccc(CN2CCC3(Cc4ccccc4CNC3=O)C2)cc1 (stereo not given) | inactive
Fc1ccc(OC2CN(Cc3cccc4ccccc34)C2)cc1F | inactive
COc1cc(OC(F)(F)F)ccc1C(=O)NCc1nnc2n1C(C(=O)O)CC2 (stereo not given) | inactive
NCC(=O)N1CCC2(CC1)CN(C(=O)c1ccc(Cl)cc1)CCO2 | inactive
O=[S+]([O-])(c1ccccc1)N1CC(Oc2ccc(F)c(F)c2)C1 | inactive
